# Data from the supplement of paper PMC4466140.
# Columns and labels:
# Assay in all cases: SPOT peptide array binding signal intensity (averaged, normalized) (arbitrary units (background-subtracted, floor 0; scale differs between SH3 domains)); higher = stronger binding of the SH3 domain to the peptide
# AgAbp1 = target: AgAbp1
# Method in brief: (§1)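 GST-fused SH3 domains from four yeast species were expressed in E. coli BL21(DE3), purified on glutathione Sepharose and incubated at 10 μg/ml overnight at 4°C in TBS-based blocking buffer on cellulose membranes carrying synthetic 15-mer peptides, with cysteines replaced by serines. Bound protein was detected with anti-GST antibody, an HRP anti-mouse secondary and luminol, then imaged and quantified with Genespotter. Binding signal is the normalized, background-subtracted spot intensity averaged over replicates, in arbitrary units that differ between domains.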
# AgBbc1 = target: AgBbc1
# Method in brief: as §1
# AgBem1-D1 = target: AgBem1-D1
# Method in brief: as §1
# AgBzz1-D1 = target: AgBzz1-D1
# Method in brief: as §1
# AgBzz1-D2 = target: AgBzz1-D2
# Method in brief: as §1
# AgCyk3 = target: AgCyk3
# Method in brief: as §1
# AgFus1 = target: AgFus1
# Method in brief: as §1
# AgHof1 = target: AgHof1
# Method in brief: as §1
# AgHse1 = target: AgHse1
# Method in brief: as §1
# AgLsb1 = target: AgLsb1
# Method in brief: as §1
# AgLsb4 = target: AgLsb4
# Method in brief: as §1
# AgMyo5 = target: AgMyo5
# Method in brief: as §1
# AgNbp2 = target: AgNbp2
# Method in brief: as §1
# AgRvs167 = target: AgRvs167
# Method in brief: as §1
# AgSho1 = target: AgSho1
# Method in brief: as §1
# AgSla1-D1-D2 = target: AgSla1-D1-D2
# Method in brief: as §1
# AgSla1-D3 = target: AgSla1-D3
# Method in brief: as §1
# CaAbp1-D1 = target: CaAbp1-D1
# Method in brief: as §1
# CaAbp1-D2 = target: CaAbp1-D2
# Method in brief: as §1
# CaBbc1 = target: CaBbc1
# Method in brief: as §1
# CaBem1-D1 = target: CaBem1-D1
# Method in brief: as §1
# CaBzz1-D1 = target: CaBzz1-D1
# Method in brief: as §1
# CaBzz1-D2 = target: CaBzz1-D2
# Method in brief: as §1
# CaCyk3 = target: CaCyk3
# Method in brief: as §1
# CaFus1 = target: CaFus1
# Method in brief: as §1
# CaHof1 = target: CaHof1
# Method in brief: as §1
# CaHse1 = target: CaHse1
# Method in brief: as §1
# CaLsb1 = target: CaLsb1
# Method in brief: as §1
# CaLsb4 = target: CaLsb4
# Method in brief: as §1
# CaMyo5 = target: CaMyo5
# Method in brief: as §1
# CaNbp2 = target: CaNbp2
# Method in brief: as §1
# CaRvs167 = target: CaRvs167
# Method in brief: as §1
# CaRvs167-3 = target: CaRvs167-3
# Method in brief: as §1
# CaSho1 = target: CaSho1
# Method in brief: as §1
# CaSla1-D1-D2 = target: CaSla1-D1-D2
# Method in brief: as §1
# CaSla1-D3 = target: CaSla1-D3
# Method in brief: as §1
# ScAbp1 = target: ScAbp1
# Method in brief: as §1
# ScBbc1 = target: ScBbc1
# Method in brief: as §1
# ScBem1-D1 = target: ScBem1-D1
# Method in brief: as §1
# ScBzz1-D1 = target: ScBzz1-D1
# Method in brief: as §1
# ScBzz1-D2 = target: ScBzz1-D2
# Method in brief: as §1
# ScCyk3 = target: ScCyk3
# Method in brief: as §1
# ScFus1 = target: ScFus1
# Method in brief: as §1
# ScHof1 = target: ScHof1
# Method in brief: as §1
# ScHse1 = target: ScHse1
# Method in brief: as §1
# ScLsb1 = target: ScLsb1
# Method in brief: as §1
# ScLsb2 = target: ScLsb2
# Method in brief: as §1
# ScLsb3 = target: ScLsb3
# Method in brief: as §1
# ScLsb4 = target: ScLsb4
# Method in brief: as §1
# ScMyo3 = target: ScMyo3
# Method in brief: as §1
# ScMyo5 = target: ScMyo5
# Method in brief: as §1
# ScNbp2 = target: ScNbp2
# Method in brief: as §1
# ScPex13 = target: ScPex13
# Method in brief: as §1
# ScRvs167 = target: ScRvs167
# Method in brief: as §1
# ScSho1 = target: ScSho1
# Method in brief: as §1
# ScSla1-D1-D2 = target: ScSla1-D1-D2
# Method in brief: as §1
# ScSla1-D3 = target: ScSla1-D3
# Method in brief: as §1
# SpAbp1-D1 = target: SpAbp1-D1
# Method in brief: as §1
# SpBbc1 = target: SpBbc1
# Method in brief: as §1
# SpBzz1-D1 = target: SpBzz1-D1
# Method in brief: as §1
# SpBzz1-D2 = target: SpBzz1-D2
# Method in brief: as §1
# SpCyk3 = target: SpCyk3
# Method in brief: as §1
# SpHof1 = target: SpHof1
# Method in brief: as §1
# SpHof1-2 = target: SpHof1-2
# Method in brief: as §1
# SpHof1-3 = target: SpHof1-3
# Method in brief: as §1
# SpHse1 = target: SpHse1
# Method in brief: as §1
# SpLsb1 = target: SpLsb1
# Method in brief: as §1
# SpLsb4 = target: SpLsb4
# Method in brief: as §1
# SpMyo1 = target: SpMyo1
# Method in brief: as §1
# SpNbp2 = target: SpNbp2
# Method in brief: as §1
# SpPex13 = target: SpPex13
# Method in brief: as §1
# SpRvs167 = target: SpRvs167
# Method in brief: as §1
# SpSla1-D1-D2 = target: SpSla1-D1-D2
# Method in brief: as §1
# SpSla1-D3 = target: SpSla1-D3
# Method in brief: as §1
binder,measurement,setting,value
EAEEAAPQLPSRSSA,SPOT peptide array binding signal intensity,AgAbp1,7
same,SPOT peptide array binding signal intensity,AgBbc1,≤ 0
same,SPOT peptide array binding signal intensity,AgBem1-D1,≤ 0
same,SPOT peptide array binding signal intensity,AgBzz1-D1,8.5
same,SPOT peptide array binding signal intensity,AgBzz1-D2,8.5
same,SPOT peptide array binding signal intensity,AgCyk3,≤ 0
same,SPOT peptide array binding signal intensity,AgFus1,8
same,SPOT peptide array binding signal intensity,AgHof1,0.5
same,SPOT peptide array binding signal intensity,AgHse1,3.5
same,SPOT peptide array binding signal intensity,AgLsb1,16
same,SPOT peptide array binding signal intensity,AgLsb4,3510
same,SPOT peptide array binding signal intensity,AgMyo5,≤ 0
same,SPOT peptide array binding signal intensity,AgNbp2,≤ 0
same,SPOT peptide array binding signal intensity,AgRvs167,11.3
same,SPOT peptide array binding signal intensity,AgSho1,≤ 0
same,SPOT peptide array binding signal intensity,AgSla1-D1-D2,≤ 0
same,SPOT peptide array binding signal intensity,AgSla1-D3,2
same,SPOT peptide array binding signal intensity,CaAbp1-D1,≤ 0
same,SPOT peptide array binding signal intensity,CaAbp1-D2,≤ 0
same,SPOT peptide array binding signal intensity,CaBbc1,≤ 0
same,SPOT peptide array binding signal intensity,CaBem1-D1,≤ 0
same,SPOT peptide array binding signal intensity,CaBzz1-D1,1
same,SPOT peptide array binding signal intensity,CaBzz1-D2,3.25
same,SPOT peptide array binding signal intensity,CaCyk3,≤ 0
same,SPOT peptide array binding signal intensity,CaFus1,5
same,SPOT peptide array binding signal intensity,CaHof1,0.25
same,SPOT peptide array binding signal intensity,CaHse1,6.75
same,SPOT peptide array binding signal intensity,CaLsb1,1.75
same,SPOT peptide array binding signal intensity,CaLsb4,6000
same,SPOT peptide array binding signal intensity,CaMyo5,1
same,SPOT peptide array binding signal intensity,CaNbp2,≤ 0
same,SPOT peptide array binding signal intensity,CaRvs167,340
same,SPOT peptide array binding signal intensity,CaRvs167-3,6.25
same,SPOT peptide array binding signal intensity,CaSho1,≤ 0
same,SPOT peptide array binding signal intensity,CaSla1-D1-D2,≤ 0
same,SPOT peptide array binding signal intensity,CaSla1-D3,≤ 0
same,SPOT peptide array binding signal intensity,ScAbp1,6
same,SPOT peptide array binding signal intensity,ScBbc1,≤ 0
same,SPOT peptide array binding signal intensity,ScBem1-D1,≤ 0
same,SPOT peptide array binding signal intensity,ScBzz1-D1,9
same,SPOT peptide array binding signal intensity,ScBzz1-D2,10
same,SPOT peptide array binding signal intensity,ScCyk3,1
same,SPOT peptide array binding signal intensity,ScFus1,≤ 0
same,SPOT peptide array binding signal intensity,ScHof1,4.25
same,SPOT peptide array binding signal intensity,ScHse1,≤ 0
same,SPOT peptide array binding signal intensity,ScLsb1,283
same,SPOT peptide array binding signal intensity,ScLsb2,12.5
same,SPOT peptide array binding signal intensity,ScLsb3,7150
same,SPOT peptide array binding signal intensity,ScLsb4,3370
same,SPOT peptide array binding signal intensity,ScMyo3,≤ 0
same,SPOT peptide array binding signal intensity,ScMyo5,≤ 0
same,SPOT peptide array binding signal intensity,ScNbp2,≤ 0
same,SPOT peptide array binding signal intensity,ScPex13,128
same,SPOT peptide array binding signal intensity,ScRvs167,1500
same,SPOT peptide array binding signal intensity,ScSho1,≤ 0
same,SPOT peptide array binding signal intensity,ScSla1-D1-D2,7
same,SPOT peptide array binding signal intensity,ScSla1-D3,0.75
same,SPOT peptide array binding signal intensity,SpAbp1-D1,≤ 0
same,SPOT peptide array binding signal intensity,SpBbc1,≤ 0
same,SPOT peptide array binding signal intensity,SpBzz1-D1,≤ 0
same,SPOT peptide array binding signal intensity,SpBzz1-D2,≤ 0
same,SPOT peptide array binding signal intensity,SpCyk3,1
same,SPOT peptide array binding signal intensity,SpHof1,0.5
same,SPOT peptide array binding signal intensity,SpHof1-2,3.5
same,SPOT peptide array binding signal intensity,SpHof1-3,1
same,SPOT peptide array binding signal intensity,SpHse1,0.5
same,SPOT peptide array binding signal intensity,SpLsb1,4.25
same,SPOT peptide array binding signal intensity,SpLsb4,6420
same,SPOT peptide array binding signal intensity,SpMyo1,≤ 0
same,SPOT peptide array binding signal intensity,SpNbp2,≤ 0
same,SPOT peptide array binding signal intensity,SpPex13,0.5
same,SPOT peptide array binding signal intensity,SpRvs167,2390
same,SPOT peptide array binding signal intensity,SpSla1-D1-D2,2
same,SPOT peptide array binding signal intensity,SpSla1-D3,1
